# Screens: PubChem, National Center for Advancing Translational Sciences (NCATS)
# This is a sample that favours compounds with a hit; in the whole collection about 9.4% have one here.
# Pf growth 48h: inhibits P. falciparum growth in the first generation, 48 h; P. falciparum luciferase growth in erythrocytes, 48 h; Potency, µM (series often up to 28.7 µM), usual class: inhibitors; hit rate 5.9% among 310,000; AID 504832
#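 Cell-based growth assay: transgenic P. falciparum expressing firefly luciferase, cultured in red cells within RPMI 1640 containing 0.5% w/v Albumax, 24 mM bicarbonate and gentamycin. A drop in luciferase activity indicates inhibition.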
# AMA1 RON2 block: disrupts binding of P. falciparum AMA1 to RON2; AID 720542; hit rate 0.2% among 360,000; AlphaScreen AMA1-biotinylated RON2 peptide binding; Potency, µM (highest dose often 58.2 µM), hits mostly inhibitors; note: nearly all actives have a fitted effect of over 45% in size
#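 AMA1 (3D7) with his tag at 25 nM final met compounds first, then biotinylated RON2 peptide at 25 nM; detection used donor plus acceptor beads, 10 µg/mL apiece, read by AlphaScreen after 30 min at room temperature.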
# SARS PLP yeast: inhibitors of SARS-CoV papain-like protease in yeast | Potency, µM (series often up to 32.9 µM), actives largely listed as activators | AID 485353 | S. cerevisiae expressing SARS-CoV PLpro, growth rescue | hit rate 0.19% among 330,000; calls by dose curve; note: nearly all actives have a fitted effect of over 55% in size
# Pf growth 96h: inhibits malaria parasite growth, 96 h | P. falciparum luciferase reporter growth, 96 h | Potency, µM (series often up to 28.7 µM), most hits filed as inhibitors | hit rate 6.9% among 320,000 | AID 504834
#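 96 h incubation, 37 C, 5% CO2, of luciferase-reporter P. falciparum-infected RBCs (2% hematocrit, 0.05% parasitemia final) with test compounds; endpoint luminescence.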
# Numbers stand for hits; – = inactive; ? = inconclusive; · = no result given; [ ] = dose if it differs, or a comment. Unless noted, calls come from the whole dose curve; as a rule, active = well fitted curve in the direction sought with a large enough effect; inconclusive = small, poorly fitted or top-dose-only effect, or another doubt; inactive = no such curve, though single readings can be large; an effect the other way counts as inactive or inconclusive.
SMILES,Pf growth 48h,AMA1 RON2 block,SARS PLP yeast,Pf growth 96h
Cc1ccc(C(c2sc3ncnn3c2O)N2CCC(C)CC2)cc1 (stereo unspecified),?,–,–,5.9µM
CC(On1nnc2ccccc21)C(=O)N1CCN(Cc2ccccc2)CC1 (stereo unspecified),–,–,–,–
CCN(CC)c1ccc(N2C(=O)CSC2=S)cc1,?,–,–,?
CCC(=O)Nc1ccc(NC(=O)CSc2nnc(-c3ccc(O)cc3)n2CC2CCCO2)cc1 (stereo unspecified),–,–,–,–
C1CCC(CNc2c3c(nc4nnnn24)CCCC3)CC1,?,–,–,13.1µM
O=C(NCCc1c[nH]c2ccccc12)c1cncc(Br)c1,–,–,–,?
CC(C)NC(=O)c1ccccc1NC(=O)C1COc2ccccc2O1 (stereo unspecified),10µM,–,–,–
O=[N+]([O-])c1ccc(-c2csc3[n+]2CCS3)cc1,·,–,–,9.28µM
CC(C)C(CCNC(=O)CN1C(=O)c2ccccc2C1=O)c1ccco1 (stereo unspecified),–,–,·,?
CC1CCc2c(C(=O)Nc3cccc(-c4nn[nH]n4)c3)csc2C1 (stereo unspecified),–,–,–,–
O=C(Nc1ccc(Cl)cc1)Nc1nc(-c2ccccc2O)cs1,1.65µM,–,–,?
O=C(c1cc2ccccc2oc1=O)N(c1ccccc1)C1C=CS(=O)(=O)C1 (stereo unspecified),–,–,–,–
Cc1cccc(CCNC(=O)c2cccc(NC3=NC4CS(=O)(=O)CC4S3)c2)c1 (stereo unspecified),–,–,–,14.7µM
CCCCC(=O)N/C(N)=N/c1nc2ccccc2o1,–,–,–,–
COc1ccccc1NC(=O)C(=O)N1N=C(C(C)C)CC1(O)C(F)(F)F (stereo unspecified),–,–,–,–
Cc1ccc(S(=O)(=O)N2CCN(C(=O)Cc3ccc4c(c3)OCCO4)CC2)cc1C,–,–,–,–
O=C(c1ccc(-c2ccccc2)c(F)c1)C1CCCN(C(=O)c2cncs2)C1 (stereo unspecified),?,–,–,13µM
COc1ccc(CC(=O)NNC(=O)COc2ccc3ccccc3c2)cc1,–,–[2.32 µM],–,1.65µM
C[C@H]1CCCC(=O)CCC/C=C/c2cc(O)cc(O)c2C(=O)O1,·,–,–,13.1µM
CCOC(=O)COc1ccc2c(c1)C(=O)CC(C)(c1cccnc1)O2 (stereo unspecified),–,–,–,2.08µM
COc1cccc(-c2nc3c(c(SCC(=O)N4CCOCC4)n2)Cc2c(CO)cnc(C)c2O3)c1,?,–,–,13µM
C=CCOc1cccc(CNCc2ccncc2)c1,–,–,–,–
O=C(CCl)Nc1cccc(Oc2ccccc2)c1,?,–,–,4.7µM
c1sc2[n+](c1C13CC4CC(CC(C4)C1)C3)CCS2,2.3µM,–,–,2.9µM
Fc1ccc(Oc2nnnn2-c2ccccc2)cc1,–,–,–,–
SMILES,Pf growth 48h,AMA1 RON2 block,SARS PLP yeast,Pf growth 96h
CN(C)S(=O)(=O)c1cccc(NC(=O)COC(=O)CCC(=O)c2ccc(F)cc2)c1,–,–,–,–
Cc1cc(C)c(S(=O)(=O)N2CCN(c3ccc([N+](=O)[O-])c(-n4nc(C)cc4C)c3)CC2)c(C)c1,4.1µM,–,–,1.3µM
COc1cc(OC)cc(-c2c(C#Cc3ccsc3)c3cc(-c4cccc5[nH]ccc45)ccc3n2C)c1,11.7µM,–,–,3.29µM
Cc1ccc(Cn2nc(C)c(C(=O)N3CCN(S(=O)(=O)/C=C/c4ccccc4)CC3)c2C)cc1,6.57µM,–,–,3.29µM
O=[N+]([O-])c1cccnc1N1CCCCC1,–,–,–,–
O=C(O)C1Nc2ccc(Br)cc2C2C=CCC12 (stereo unspecified),–,10µM,–,–
CCCC(=O)N1CCN(c2nc(CC(C)C)c3c(c2C#N)CCC3)CC1,2.6µM,–,–,–
COc1ccc2c3c([nH]c2c1)C1CC2C(CC(O)C(OC)C2C(=O)O)CN1CC3 (stereo unspecified),9.28µM,–,–,3.7µM
COc1cc([N+](=O)[O-])cc(/C=C2/SC(=S)N(Cc3ccccc3)C2=O)c1O,10.4µM,–,–,–
O=C(COc1ccc(Br)cc1CNCCCN1CCOCC1)Nc1ccccc1,3.7µM,–,–,2.94µM
CCOC(=O)c1c(-c2ccccc2)csc1NC(=O)/C(C#N)=C\c1ccc(O)c(OC)c1,·,–,·,·
O=[N+]([O-])c1ccc(/C=N/n2c(-c3cccnc3)n[nH]c2=S)cc1,–,–[2.32 µM],–,?
CC1=CC(C)(C)N(C(=O)CSc2ncn[nH]2)c2ccccc21,·,–,–,–
O=C(CN1CCCCC1)Nc1ccccc1NC(=O)CN1CCCCC1,–,–,–,–
Cc1ccc(CC(=O)Nc2ccc(S(=O)(=O)N3CCOCC3)cc2)cc1,–,–,–,–
Cc1cccc(N2C(N)=NC(N)=NC23CCCCC3)c1,2.08µM,–,–,?
COc1ccc(NS(=O)(=O)c2cccc(C(=O)NCC(c3ccco3)N3CCCCC3)c2)cc1 (stereo unspecified),?,–,–,?
CCC(C)(C)NC(=O)C(Sc1ccccc1)c1ccccc1 (stereo unspecified),?,–,–,10µM
O=C(NC1CCCC1)c1cccc2c1C(=O)c1ccc(/C=C/c3ccccc3)cc1S2(=O)=O,?,–,–,1.85µM
Cc1cc(/C=N/NC(=O)c2cccc(F)c2)c(C)n1-c1ccccc1,–,–,–,?
CCN(Cc1ccccc1OC)CC1CCCN(CCc2cccc(OC)c2)C1 (stereo unspecified),?,–,–,–
O=C(N/C(=C/c1cccc([N+](=O)[O-])c1)C(=O)N1CCOCC1)c1ccccc1Br,–,–,–,?
COc1ccc(-c2ccc(SCC(=O)NCc3ccc4c(c3)OCO4)nn2)cc1OC,–,–,–,–
COc1ccccc1C(CNC(=O)c1cccc(S(=O)(=O)Nc2ccc(C)cc2)c1)N1CCCC1 (stereo unspecified),13µM,–,–,15µM
COC(=O)c1ccc(CNC(=O)CNc2cc(C(F)(F)F)ccc2N2CCOCC2)cc1,·,–,–,8.28µM
SMILES,Pf growth 48h,AMA1 RON2 block,SARS PLP yeast,Pf growth 96h
Cn1c2c(c(=O)n(C)c1=O)[C@@]1(C(=O)Nc3ccccc31)C(C#N)=C(N)O2,?,–,–,13.1µM
Clc1ccc2nc(-c3ccccc3)c(CN3CCOCC3)n2c1,–,–,–,?
O=c1cc(O)nc[nH]1,–,–,–,–
Cc1ccc(NC(=O)c2cc(=O)c3ccccc3o2)cc1S(=O)(=O)N1CCOCC1,8.28µM,–,–,4.65µM
COC(=O)C1=C(c2ccc(F)cc2OCc2ccccc2)C[C@@H]2CC[C@H]1N2C(=O)N1CCCC1,9.28µM,–,–,?
COc1ccc(C(=O)c2[nH]c(N)c(C(N)=O)c2-c2ccc(OC)c(OC)c2)cc1,·,–,·,·
CN(C)C(=S)c1ccc(N(C)C)cc1,–,–,–,–
CN(CC1CCN(CCc2cccc(C(F)(F)F)c2)CC1)C(=O)c1ccc(F)cc1,–,–,–,13µM
Cc1cc(C)cc(NC(=O)CSc2nc3[nH]c(=O)cc(O)c3s2)c1,–,–,–,–
CCN1CCN(c2nc(-c3ccncc3)nc3ccccc23)CC1,9.28µM,·,–,7.38µM
NNC(=O)CNC(c1ccccc1)c1cc(Br)ccc1NC(=O)c1ccc(Br)cc1 (stereo unspecified),8.3µM,–,–,–
